“And” between values parts separate entries of the source, which are not always exact repeats. Identical values can stand only once. Inconclusive results are not listed. The source made the active and inactive calls. Unless noted, calls follow the shape of the dose curve; as a rule, active = well fitted curve in the direction sought with a large enough effect in the repeat runs; inconclusive = weak or mixed curves; inactive = no such curve, though single readings can be large; an effect the other way counts as inactive or inconclusive.
Legend:
[1] = qHTS assay for small molecule agonists of the p53 signaling pathway (AID 651631; calls by dose curve; also: nearly all actives have a fitted effect of over 15% in size)
In short: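 HCT-116 p53RE-bla reporter line, 16 h compound treatment at 37 °C, then fluorescence after 2 h with B/G FRET substrate.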

[2] = qHTS assay for small molecules that induce genotoxicity in human embryonic kidney cells expressing luciferase-tagged ATAD5 (AID 651632); also: nearly all actives have a fitted effect of over 15% in size
In short: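 Reporter cells (HEK293T) express luciferase-tagged ATAD5, a protein that accumulates after DNA damage. Treat 16 hr at 37C/5% CO2, add Amplite, wait 30 min at RT, and read luminescence.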

[3] = qHTS assay for small molecules that induce genotoxicity in human embryonic kidney cells expressing luciferase-tagged ATAD5 - cell viability (AID 651634; calls by dose curve; also: nearly all actives have a fitted effect of over 25% in size)
In short: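 Seeding of 2,000 HEK293T ATAD5-luciferase cells per well preceded pin-tool compound transfer. Plates sat 15.5 hr at 37C under 5% CO2, then fluorescence was read after 30 min with CellTiter-Fluor.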

[4] = qHTS assay for small molecule disruptors of the mitochondrial membrane potential - cell viability (AID 720634; calls by dose curve;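 also: human HepG2 liver cancer cells; series mostly up to about 83 µM; nearly all actives have a fitted effect of over 20% in size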)
In short: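 Measuring cytotoxicity alongside mitochondrial potential, the screen quantified ATP by luminescence in HepG2 cells after 1 hr compound incubation and a 30 min room-temperature CellTiter-Glo step.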

[5] = qHTS assay for small molecule disruptors of the mitochondrial membrane potential (AID 720635); also: potency is read from the fitted curve at half-maximal effect
In short: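 HepG2 cells exposed to compound 1 hr at 37C, then Mito-MPS dye 30 min. Ratio read of aggregate (540/590 nm) versus monomer (490/535 nm) fluorescence.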

[6] = qHTS assay to test for compound auto fluorescence at 590 nm (red) in HepG2 cells (AID 720674)
In short: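 Seeding: 2,000 HepG2 cells/well, MEM/10% FBS, overnight 37 C. Dosing: compound vs DMSO. Incubation: 1 hr, 37 C, 5% CO2. Read: fluorescence 540 ex/590 em, Rose Bengal sodium as red reference.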

[7] = qHTS assay to test for compound auto fluorescence at 535 nm (green) in HepG2 cells (AID 720675)
[8] = qHTS assay to test for compound auto fluorescence at 460 nm (blue) in HEK293 cells (AID 720678)
In short: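 Intrinsic compound fluorescence is recorded in live HEK293 cultures after overnight incubation at 37C, 5% CO2, using excitation 405 nm and emission 460 nm. Values are referenced to triamterene.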

[9] = qHTS assay to test for compound auto fluorescence at 590 nm (red) in HEK293 cells (AID 720679)
In short: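 Red autofluorescence, HEK293 cells: 2,000 cells/well; attach 4-5 hr 37C; add 23 nL cpd or DMSO; incubate o/n 37C 5% CO2; read Ex540/Em590; Rose Bengal sodium reference.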

[10] = qHTS assay to test for compound auto fluorescence at 535 nm (green) in HEK293 cells (AID 720680)
[11] = qHTS assay to test for compound auto fluorescence at 535 nm (green) in HEK293 cell free culture (AID 720682)
In short: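 Steps: dispense DMEM/10% FBS into empty wells; pin in compound or DMSO; measure fluorescence at 485/535 nm. Values are fluorescein equivalents.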

[12] = qHTS assay to test for compound auto fluorescence at 590 nm (red) in HEK293 cell free culture (AID 720683)
In short: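 Cell-free wells of DMEM with 10% FBS received compound, and intrinsic fluorescence was read at excitation/emission 540/590 nm. Values expressed as equivalence to Rose Bengal sodium.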

[13] = qHTS assay to test for compound auto fluorescence at 590 nm (red) in HepG2 cell free culture (AID 720684)
In short: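 Compound was pinned into wells holding MEM with 10% FBS and no cells, and red fluorescence was read at Ex/Em 540/590 nm. Signal is expressed as auto fluorescence equivalency relative to Rose Bengal sodium.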

[14] = qHTS assay to test for compound auto fluorescence at 460 nm (blue) in HepG2 cell free culture (AID 720685)
In short: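 Compound (23 nL) or DMSO pinned into cell-free MEM with 10% FBS; blue fluorescence read at 405/460 nm excitation/emission, expressed as auto-fluorescence equivalency to triamterene.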

[15] = qHTS assay to test for compound auto fluorescence at 535 nm (green) in HepG2 cell free culture (AID 720686)
[16] = qHTS assay to test for compound auto fluorescence at 460 nm (blue) in HepG2 cells (AID 720687)
In short: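 HepG2 cells in MEM with 10% FBS, attached overnight at 37 C, were exposed to compound or DMSO for 1 hr at 37 C, 5% CO2. Blue fluorescence was read at 405/460 nm, with triamterene as reference fluorophore.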

[17] = target: Glucocorticoid receptor (Homo sapiens) (UniProt P04150); assay: qHTS assay to identify small molecule agonists of the glucocorticoid receptor (GR) signaling pathway (AID 720691; active = well fitted activation curve with a large enough effect in the signal ratio in the repeat runs, not every such curve was filed as active; the % refers to the signal ratio; also: potency is read from the fitted curve at half-maximal effect)
Glucocorticoid receptor (Homo sapiens), sequence (P04150 whole entry, looked up): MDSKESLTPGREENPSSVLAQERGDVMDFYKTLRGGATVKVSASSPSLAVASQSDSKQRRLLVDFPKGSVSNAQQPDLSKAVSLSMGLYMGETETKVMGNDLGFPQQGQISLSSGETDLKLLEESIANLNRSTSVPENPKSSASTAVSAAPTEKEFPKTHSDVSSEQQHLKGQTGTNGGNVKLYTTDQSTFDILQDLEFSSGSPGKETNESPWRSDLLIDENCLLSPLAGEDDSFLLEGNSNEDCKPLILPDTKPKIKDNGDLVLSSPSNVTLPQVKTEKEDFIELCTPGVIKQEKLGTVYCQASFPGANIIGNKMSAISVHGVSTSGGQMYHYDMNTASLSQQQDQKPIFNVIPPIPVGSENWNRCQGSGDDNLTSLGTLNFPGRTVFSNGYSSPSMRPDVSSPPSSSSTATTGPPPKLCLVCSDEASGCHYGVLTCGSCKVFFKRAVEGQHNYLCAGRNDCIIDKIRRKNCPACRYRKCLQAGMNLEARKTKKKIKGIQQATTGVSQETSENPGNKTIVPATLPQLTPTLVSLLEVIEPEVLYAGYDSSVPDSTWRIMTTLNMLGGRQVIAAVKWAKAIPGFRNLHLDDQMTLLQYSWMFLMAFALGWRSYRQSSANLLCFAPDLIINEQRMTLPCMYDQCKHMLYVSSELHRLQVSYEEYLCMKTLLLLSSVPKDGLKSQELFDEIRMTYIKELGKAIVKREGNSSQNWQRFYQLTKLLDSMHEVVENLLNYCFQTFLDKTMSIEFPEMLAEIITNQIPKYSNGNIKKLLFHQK
In short: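 Reporter read-out: fluorescence intensity following 2 h room-temperature LiveBLAzer B/G FRET substrate loading. Prior step: GR-bla HeLa cells held 4 h, then treated 18 h at 37 C.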

[18] = target: Glucocorticoid receptor (Homo sapiens) (UniProt P04150); assay: qHTS assay to identify small molecule antagonists of the glucocorticoid receptor (GR) signaling pathway (AID 720692; active = well fitted inhibition curve with a large enough effect in the signal ratio in the repeat runs, not every such curve was filed as active; the % refers to the signal ratio)
In short: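 Dexamethasone (5 nM final) stimulated a stably integrated GRE-beta-lactamase reporter in HeLa cells during 18 h co-incubation with compounds; signal was quantified as fluorescence intensity of B/G FRET substrate after 2 h.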

[19] = qHTS assay to test for compound auto fluorescence at 460 nm (blue) in HEK293 cell free culture (AID 720681)
In short: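 Compounds were added to cell-free DMEM with 10% FBS and fluorescence read directly. The blue channel used 405 nm excitation and 460 nm emission, with triamterene as the reference fluorophore.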

[20] = qHTS assay for small molecule agonists of the p53 signaling pathway - cell viability (AID 651633; calls by dose curve;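 also: p53RE-bla HCT reporter cells with a stable beta-lactamase p53 reporter; series mostly up to about 83 µM; nearly all actives have a fitted effect of over 30% in size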)
In short: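 p53RE-bla cells were treated with compound for 16 hours at 37 C. Cytotoxicity was then measured as CellTiter-Glo luminescence after 30 min at room temperature.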

Measured: Potency

N[C@H]1CN(c2c(F)cc3c(=O)c(C(=O)O)cn(C4C[C@H]4F)c3c2Cl)CC12CC2 (some centres undefined)
not listed: [19] | [20]
inactive: all other assays above

O=C1CC2CC1C1CCCC21 (centres undefined)
active: [17] 54.9 µM
not listed: [2] | [20]
inactive: all other assays above

Nc1c[n+](N2CCOCC2)no1
not listed: [1]
inactive: all other assays above

CCOC(=O)c1c(C)n(C)c2ccc(O)cc12
active: [5] 7.84 µM
not listed: [1] | [17]
inactive: all other assays above

N#Cc1ccc(C2CCCc3cncn32)cc1 (centres undefined)
not listed: [5] | [14] | [17] | [20]
inactive: all other assays above

CC(=O)OCC(=O)[C@@]1(O)CCC2C3CCC4=CC(=O)CC[C@]4(C)C3[C@@H](O)C[C@@]21C (some centres undefined)
not listed: [11] | [17] | [18] | [20]
inactive: all other assays above

COc1ccc(CCN(C)CCCC(C#N)(c2cc(OC)c(OC)c(OC)c2)C(C)C)cc1OC (centres undefined)
not listed: [5] | [14] | [20]
inactive: all other assays above

Brc1c(NC2=NCCN2)ccc2nccnc12
not listed: [2] | [5] | [11] | [19]
inactive: all other assays above

c1cnc(N2CCN(Cc3ccc4c(c3)OCO4)CC2)nc1
not listed: [1]
inactive: all other assays above

CC(C)=CCCC(C)CC(=O)O (centres undefined)
not listed: [1] | [17] | [18]
inactive: all other assays above

CCOC(C)(C)C
not listed: [5] | [11] | [17] | [18] | [20]
inactive: all other assays above

CCn1nc(C(=O)O)c(=O)c2cc3c(cc21)OCO3
not listed: [3] | [5] | [17] | [20]
inactive: all other assays above

OCCCC1CCCCC1
not listed: [1] | [11] | [13] | [17] | [18]
inactive: all other assays above

COc1nc(N)nc2c1ncn2[C@@H]1O[C@H](CO)[C@@H](O)[C@@H]1O
not listed: [5] | [17] | [20]
inactive: all other assays above

COC(=O)CC(C)=O
not listed: [1] | [13]
inactive: all other assays above

CCCCC/C=C\CCC=O
not listed: [5] | [17] | [20]
inactive: all other assays above

CC1(C)CO[C@@H](CC(=O)O)CN1
not listed: [5] | [11] | [14] | [18] | [20]
inactive: all other assays above

Cc1c(NC(C)C)c(=O)n(-c2ccccc2)n1C
not listed: [11] | [19] | [20]
inactive: all other assays above

CC/C=C\CCOC(C)=O
not listed: [5] | [20]
inactive: all other assays above

COC(=O)c1c(Cl)c(Cl)c(C(=O)OC)c(Cl)c1Cl
not listed: [13] | [14] | [17] | [20]
inactive: all other assays above

CCN(Cc1ccncc1)C(=O)C(CO)c1ccccc1 (centres undefined)
not listed: [2] | [11] | [18]
inactive: all other assays above

Cc1c(O)cccc1O
not listed: [1] | [17] | [18]
inactive: all other assays above

CC(C)(C)NCCNC(C)(C)C
not listed: [5] | [11] | [17] | [18] | [20]
inactive: all other assays above

Cc1cc2c(cc1S(N)(=O)=O)S(=O)(=O)CCC2
not listed: [5] | [14] | [20]
inactive: all other assays above

O=c1[nH]c(=O)n([C@H]2C[C@H](O)[C@@H](CO)O2)cc1I
not listed: [2] | [14] | [17] | [18]
inactive: all other assays above

COCCCOCCCOC
not listed: [1] | [13] | [17] | [18]
inactive: all other assays above

C=COCC1CCC(CO)CC1 (centres undefined)
not listed: [11] | [17] | [19] | [20]
inactive: all other assays above

CC(C)(c1ccc(O)cc1)c1ccc(O)cc1
active: [5] 6.78 µM and 5.54 µM
not listed: [1] | [17] | [18] | [19]
inactive: all other assays above

CCCCCCCCCCCCCCCCC
not listed: [1] | [11]
inactive: all other assays above

Cc1cc(O)cc2c1O[C@](C)(CCC[C@H](C)CCC[C@H](C)CCCC(C)C)CC2
not listed: [14] | [17] | [18] | [20]
inactive: all other assays above

C1CN(CCOCCN2CCOCC2)CCO1
not listed: [5] | [19] | [20]
inactive: all other assays above
